Data on 38 molecules can be found in the antibiotic and cytotoxicity screens of Wong et al. (2023).

Among all 39,000 compounds or so, about 1,500 (3.8%) were called active. What follows is part of a selection rich in actives, with near analogues and random picks from the rest.

This assay relates to HSkMC (human skeletal muscle cells). The assay can be described thus: cytotoxicity call (relative viability < 0.9). As to conditions: 10 µM.
As for `C[C@@H]1CN([C@H](C)CO)C(=O)c2cccc(NC(=O)Nc3ccccc3)c2O[C@H]1CN(C)Cc1ccc(Cl)c(Cl)c1`, the cytotoxicity call is “inactive”.

In the case of `O=C(C1=C[C@@H](c2ccc3c(c2)OCO3)C[C@@H](OCCCCO)O1)N1CCN(Cc2ccc3c(c2)OCO3)CC1`, the cytotoxicity call is “inactive”.

With `C[C@@H]1CCCCO[C@H](CN(C)C(=O)Nc2ccc(C(F)(F)F)cc2)[C@@H](C)CN([C@@H](C)CO)C(=O)c2cc(NC(=O)Nc3ccc(C(F)(F)F)cc3)ccc2O1`, the cytotoxicity call was “inactive”.

Regarding `C[C@@H]1CN([C@H](C)CO)C(=O)c2cc(NC(=O)Nc3cccc4ccccc34)ccc2O[C@@H]1CN(C)C(=O)NC1CCCCC1`, the cytotoxicity call was “inactive”.

Regarding `Oc1c(Cl)cc(Cl)cc1Sc1cc(Cl)cc(Cl)c1O`, the cytotoxicity call was “active”.

Consider `COc1ccc(NC(=O)Nc2cccc3c2O[C@@H](CN(C)Cc2ccc(Oc4ccccc4)cc2)[C@H](C)CN([C@@H](C)CO)C3=O)cc1`, for which the cytotoxicity call was “inactive”.

For the molecule `CO[C@H]1CN(C)C(=O)c2ccc(NC(=O)C3CCOCC3)cc2OC[C@H](C)N(Cc2cccnc2)C[C@@H]1C`, the cytotoxicity call was “inactive”.

Consider `C[C@H]1CN([C@@H](C)CO)C(=O)Cc2cc(NC(=O)Nc3ccc(F)cc3)ccc2O[C@H]1CN(C)Cc1ccc(-c2ccccc2)cc1`, for which the cytotoxicity call is “active”.

Regarding `C[C@@H]1CN([C@H](C)CO[Si](C)(C)C(C)(C)C)C(=O)c2cc(NC(=O)C3CCCCC3)ccc2O[C@H]1CN(C)C(=O)c1ccc(Cl)cc1`, the cytotoxicity call is “inactive”.

Turning to `C[C@H](CO)N1C[C@H](C)[C@@H](CN(C)C(=O)Nc2ccc(C(F)(F)F)cc2)Oc2c(NS(=O)(=O)c3ccc(Cl)cc3)cccc2C1=O`, the cytotoxicity call was “inactive”.

In the case of `CN(C)CC(=O)N[C@H]1CC[C@H](CCNC(=O)C2CC2)O[C@H]1CO`, the cytotoxicity call was “inactive”.

Take `CCOc1ccn(-c2ccc(F)cc2)c(=O)c1C(=O)Nc1ccc(Oc2ccnc(N)c2Cl)c(F)c1`: the cytotoxicity call is “inactive”.

Turning to `COc1cccc(NC(=O)N2C[C@@H](O)COC[C@@H]3O[C@@H](CC(=O)NCc4ccccc4F)CC[C@H]32)c1`, the cytotoxicity call was “inactive”.

For `NC1CCN(c2cccc(Cl)n2)CC1`, the cytotoxicity call was “inactive”.

As for `C[C@@H]1CN([C@@H](C)CO)C(=O)Cc2cc(NS(=O)(=O)c3ccc(Cl)cc3)ccc2O[C@H]1CN(C)Cc1ccc(-c2ccccc2)cc1`, the cytotoxicity call is “active”.

Turning to `C[C@@H]1CN([C@@H](C)CO)C(=O)c2cccc(NS(C)(=O)=O)c2O[C@@H]1CN(C)S(=O)(=O)c1cn(C)cn1`, the cytotoxicity call is “inactive”.

Take `CCC(C)C1OC2(C=CC1C)CC1CC(CC=C(C)C(OC3CC(OC)C(OC4CC(OC)C(NC(C)=O)C(C)O4)C(C)O3)C(C)C=CC=C3COC4C(O)C(C)=CC(C(=O)O1)C34O)O2` (stereo not drawn): the cytotoxicity call was “inactive”.

`COc1ccc(S(=O)(=O)Nc2ccc3c(c2)C(=O)N([C@@H](C)CO)C[C@@H](C)[C@H](CN(C)Cc2ccc(C(F)(F)F)cc2)OCCCC[C@H](C)O3)cc1`: the cytotoxicity call is “active”.

With `CC(C)CC#Cc1ccc2c(c1)O[C@H](CN(C)S(=O)(=O)c1cccc(F)c1)[C@H](C)CN([C@@H](C)CO)S2(=O)=O`, the cytotoxicity call is “inactive”.

As for `C[C@@H]1CN([C@@H](C)CO)C(=O)Cc2cc(NC(=O)Nc3cccc4ccccc34)ccc2O[C@@H]1CN(C)Cc1ccncc1`, the cytotoxicity call is “inactive”.

As for `COc1ccc(S(=O)(=O)N(C)C[C@H]2Oc3ccc(N(C)C)cc3CC(=O)N([C@@H](C)CO)C[C@@H]2C)cc1`, the cytotoxicity call is “inactive”.

Consider `CNC(=O)c1ccccc1N`, for which the cytotoxicity call is “inactive”.

Consider `C[C@H](CO)N1C[C@H](C)[C@H](CN(C)CC2CC2)Oc2ccc(NC(=O)CCN3CCOCC3)cc2CC1=O`, for which the cytotoxicity call is “inactive”.

As for `C[C@@H]1CN([C@@H](C)CO)C(=O)c2cc(NC(=O)Nc3cccc4ccccc34)ccc2O[C@H]1CN(C)Cc1ccc(-c2ccccc2)cc1`, the cytotoxicity call was “inactive”.

For `C[C@H](NC(=O)c1c(N)nn2cccnc12)c1cc2cccc(C#Cc3cnn(C)c3)c2c(=O)n1-c1ccccc1`, the cytotoxicity call was “active”.

In the case of `COc1ccc(NC(=O)Nc2cccc3c2O[C@H](CN(C)Cc2ccc(-c4ccccc4)cc2)[C@H](C)CN([C@@H](C)CO)C3=O)cc1`, the cytotoxicity call is “inactive”.

Take `C[C@H]1CN([C@@H](C)CO)C(=O)c2cccc(NC(=O)Nc3ccc(C(F)(F)F)cc3)c2O[C@H]1CN(C)C(=O)Nc1ccc(F)cc1`: the cytotoxicity call is “inactive”.

On to `C[C@H](CO)N1C[C@H](C)[C@H](CN(C)Cc2ccc(Cl)c(Cl)c2)Oc2c(NC(=O)Nc3ccccc3)cccc2C1=O`, for which the cytotoxicity call is “inactive”.

For the molecule `C[C@H](CO)N1C[C@H](C)[C@@H](CN(C)S(=O)(=O)c2ccc(Oc3ccccc3)cc2)OCc2cn(nn2)CCCC1=O`, the cytotoxicity call is “inactive”.

Consider `Cl.OC(c1cc(C(F)(F)F)nc2c(C(F)(F)F)cccc12)C1CCCCN1` (stereo not drawn), for which the cytotoxicity call was “active”.

Regarding `CO[C@@H]1CN(C)C(=O)c2cc(NS(=O)(=O)CC(F)(F)F)ccc2OC[C@H](C)N(C(=O)NC(C)C)C[C@H]1C`, the cytotoxicity call is “inactive”.

Regarding `C[C@H](CO)N1C[C@H](C)[C@H](CN(C)C(=O)Nc2ccccc2)OCc2ccccc2-c2c(n(C)c3ccccc23)C1=O`, the cytotoxicity call was “inactive”.

Take `Cc1cc(O[C@@H](CCC(F)(F)F)c2ccc(C(=O)NCCC(=O)O)cc2)cc(C)c1-c1ccc(C(C)(C)C)cc1`: the cytotoxicity call was “active”.

`C[C@H]1CN([C@@H](C)CO)C(=O)Cc2cc(NC(=O)Cc3cn(C)c4ccccc34)ccc2O[C@H]1CN(C)C(=O)Nc1cccc2ccccc12`: the cytotoxicity call is “inactive”.

On to `C[C@@H]1CN([C@@H](C)CO)C(=O)c2cc(NC(=O)Nc3cccc4ccccc34)ccc2O[C@@H]1CN(C)Cc1ccc(-c2ccccc2)cc1`, for which the cytotoxicity call is “active”.

For `Cc1cc(-c2ccccc2)nc(SCc2ccccc2)c1C#N`, the cytotoxicity call is “inactive”.

Take `C[C@@H]1CN([C@H](C)CO)C(=O)c2cccc(NC(=O)Nc3ccc(C(F)(F)F)cc3)c2O[C@@H]1CN(C)C(=O)Nc1ccc(C(F)(F)F)cc1`: the cytotoxicity call was “active”.

On to `COc1ccc(S(=O)(=O)Nc2ccc3c(c2)C(=O)N([C@H](C)CO)C[C@H](C)[C@@H](CN(C)Cc2ccc(Cl)c(Cl)c2)OCCCC[C@@H](C)O3)cc1`, for which the cytotoxicity call was “inactive”.
